Laboratory results taken from the supplement of paper PMC4466140.

Assays:
Experiment in all cases: SPOT peptide array binding signal intensity (averaged, normalized) (arbitrary units (background-subtracted, floor 0; scale differs between SH3 domains)); higher = stronger binding of the SH3 domain to the peptide
AgAbp1 = target: AgAbp1
Method in brief: (§1)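 SH3 domains from four yeast species were expressed as GST fusions in E. coli BL21(DE3) and purified on glutathione Sepharose. Each was incubated at 10 μg/ml overnight at 4°C in TBS-based blocking buffer on cellulose membranes bearing synthetic 15-mer peptides, in which serines replaced cysteines. Bound protein was detected with anti-GST antibody, an HRP anti-mouse secondary and luminol, then imaged and quantified with Genespotter. The binding signal is the normalized, background-subtracted spot intensity averaged over replicates, in arbitrary units that are not the same from one domain to another.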

AgBbc1 = target: AgBbc1
Method in brief: as §1

AgBem1-D1 = target: AgBem1-D1
Method in brief: as §1

AgBzz1-D1 = target: AgBzz1-D1
Method in brief: as §1

AgBzz1-D2 = target: AgBzz1-D2
Method in brief: as §1

AgCyk3 = target: AgCyk3
Method in brief: as §1

AgFus1 = target: AgFus1
Method in brief: as §1

AgHof1 = target: AgHof1
Method in brief: as §1

AgHse1 = target: AgHse1
Method in brief: as §1

AgLsb1 = target: AgLsb1
Method in brief: as §1

AgLsb4 = target: AgLsb4
Method in brief: as §1

AgMyo5 = target: AgMyo5
Method in brief: as §1

AgNbp2 = target: AgNbp2
Method in brief: as §1

AgRvs167 = target: AgRvs167
Method in brief: as §1

AgSho1 = target: AgSho1
Method in brief: as §1

AgSla1-D1-D2 = target: AgSla1-D1-D2
Method in brief: as §1

AgSla1-D3 = target: AgSla1-D3
Method in brief: as §1

CaAbp1-D1 = target: CaAbp1-D1
Method in brief: as §1

CaAbp1-D2 = target: CaAbp1-D2
Method in brief: as §1

CaBbc1 = target: CaBbc1
Method in brief: as §1

CaBem1-D1 = target: CaBem1-D1
Method in brief: as §1

CaBzz1-D1 = target: CaBzz1-D1
Method in brief: as §1

CaBzz1-D2 = target: CaBzz1-D2
Method in brief: as §1

CaCyk3 = target: CaCyk3
Method in brief: as §1

CaFus1 = target: CaFus1
Method in brief: as §1

CaHof1 = target: CaHof1
Method in brief: as §1

CaHse1 = target: CaHse1
Method in brief: as §1

CaLsb1 = target: CaLsb1
Method in brief: as §1

CaLsb4 = target: CaLsb4
Method in brief: as §1

CaMyo5 = target: CaMyo5
Method in brief: as §1

CaNbp2 = target: CaNbp2
Method in brief: as §1

CaRvs167 = target: CaRvs167
Method in brief: as §1

CaRvs167-3 = target: CaRvs167-3
Method in brief: as §1

CaSho1 = target: CaSho1
Method in brief: as §1

CaSla1-D1-D2 = target: CaSla1-D1-D2
Method in brief: as §1

CaSla1-D3 = target: CaSla1-D3
Method in brief: as §1

ScAbp1 = target: ScAbp1
Method in brief: as §1

ScBbc1 = target: ScBbc1
Method in brief: as §1

ScBem1-D1 = target: ScBem1-D1
Method in brief: as §1

ScBzz1-D1 = target: ScBzz1-D1
Method in brief: as §1

ScBzz1-D2 = target: ScBzz1-D2
Method in brief: as §1

ScCyk3 = target: ScCyk3
Method in brief: as §1

ScFus1 = target: ScFus1
Method in brief: as §1

ScHof1 = target: ScHof1
Method in brief: as §1

ScHse1 = target: ScHse1
Method in brief: as §1

ScLsb1 = target: ScLsb1
Method in brief: as §1

ScLsb2 = target: ScLsb2
Method in brief: as §1

ScLsb3 = target: ScLsb3
Method in brief: as §1

ScLsb4 = target: ScLsb4
Method in brief: as §1

ScMyo3 = target: ScMyo3
Method in brief: as §1

ScMyo5 = target: ScMyo5
Method in brief: as §1

ScNbp2 = target: ScNbp2
Method in brief: as §1

ScPex13 = target: ScPex13
Method in brief: as §1

ScRvs167 = target: ScRvs167
Method in brief: as §1

ScSho1 = target: ScSho1
Method in brief: as §1

ScSla1-D1-D2 = target: ScSla1-D1-D2
Method in brief: as §1

ScSla1-D3 = target: ScSla1-D3
Method in brief: as §1

SpAbp1-D1 = target: SpAbp1-D1
Method in brief: as §1

SpBbc1 = target: SpBbc1
Method in brief: as §1

SpBzz1-D1 = target: SpBzz1-D1
Method in brief: as §1

In the case of DAPASKPSVPPRNYF, the “SPOT peptide array binding signal intensity” value (AgAbp1) is reported as 2.5, the “SPOT peptide array binding signal intensity” value (AgBbc1) is reported as 239 and the “SPOT peptide array binding signal intensity” value (AgBem1-D1) is reported as 2. The “SPOT peptide array binding signal intensity” value (AgBzz1-D1) was 26.5, the “SPOT peptide array binding signal intensity” value (AgBzz1-D2) was no more than 0 and the “SPOT peptide array binding signal intensity” value (AgCyk3) was 2.5. The “SPOT peptide array binding signal intensity” value (AgFus1) was no more than 0, the “SPOT peptide array binding signal intensity” value (AgHof1) was no more than 0 and the “SPOT peptide array binding signal intensity” value (AgHse1) was no more than 0. The “SPOT peptide array binding signal intensity” value (AgLsb1) was 1080, the “SPOT peptide array binding signal intensity” value (AgLsb4) was 69.5 and the “SPOT peptide array binding signal intensity” value (AgMyo5) was no more than 0. The “SPOT peptide array binding signal intensity” value (AgNbp2) was 45, the “SPOT peptide array binding signal intensity” value (AgRvs167) was 13.2 and the “SPOT peptide array binding signal intensity” value (AgSho1) was 1. The “SPOT peptide array binding signal intensity” value (AgSla1-D1-D2) was no more than 0, the “SPOT peptide array binding signal intensity” value (AgSla1-D3) was no more than 0 and the “SPOT peptide array binding signal intensity” value (CaAbp1-D1) was 17.5. For the same binder, the “SPOT peptide array binding signal intensity” value (CaAbp1-D2) was 3, the “SPOT peptide array binding signal intensity” value (CaBbc1) was 962 and the “SPOT peptide array binding signal intensity” value (CaBem1-D1) was no more than 0. For the same binder, the “SPOT peptide array binding signal intensity” value (CaBzz1-D1) was 190, the “SPOT peptide array binding signal intensity” value (CaBzz1-D2) was 5.75 and the “SPOT peptide array binding signal intensity” value (CaCyk3) was 34.5. The “SPOT peptide array binding signal intensity” value (CaFus1) was no more than 0, the “SPOT peptide array binding signal intensity” value (CaHof1) was no more than 0 and the “SPOT peptide array binding signal intensity” value (CaHse1) was no more than 0. The “SPOT peptide array binding signal intensity” value (CaLsb1) was 35, the “SPOT peptide array binding signal intensity” value (CaLsb4) was 427 and the “SPOT peptide array binding signal intensity” value (CaMyo5) was no more than 0. For the same binder, the “SPOT peptide array binding signal intensity” value (CaNbp2) was no more than 0, the “SPOT peptide array binding signal intensity” value (CaRvs167) was 199 and the “SPOT peptide array binding signal intensity” value (CaRvs167-3) was no more than 0. For the same binder, the “SPOT peptide array binding signal intensity” value (CaSho1) was no more than 0, the “SPOT peptide array binding signal intensity” value (CaSla1-D1-D2) was 38 and the “SPOT peptide array binding signal intensity” value (CaSla1-D3) was no more than 0. The “SPOT peptide array binding signal intensity” value (ScAbp1) was no more than 0, the “SPOT peptide array binding signal intensity” value (ScBbc1) was 5.5 and the “SPOT peptide array binding signal intensity” value (ScBem1-D1) was 2. For the same binder, the “SPOT peptide array binding signal intensity” value (ScBzz1-D1) was 20, the “SPOT peptide array binding signal intensity” value (ScBzz1-D2) was 10 and the “SPOT peptide array binding signal intensity” value (ScCyk3) was no more than 0. For the same binder, the “SPOT peptide array binding signal intensity” value (ScFus1) was no more than 0, the “SPOT peptide array binding signal intensity” value (ScHof1) was no more than 0 and the “SPOT peptide array binding signal intensity” value (ScHse1) was no more than 0. For the same binder, the “SPOT peptide array binding signal intensity” value (ScLsb1) was 681, the “SPOT peptide array binding signal intensity” value (ScLsb2) was 2160 and the “SPOT peptide array binding signal intensity” value (ScLsb3) was 1550. The “SPOT peptide array binding signal intensity” value (ScLsb4) was 293, the “SPOT peptide array binding signal intensity” value (ScMyo3) was no more than 0 and the “SPOT peptide array binding signal intensity” value (ScMyo5) was no more than 0. The “SPOT peptide array binding signal intensity” value (ScNbp2) was 526, the “SPOT peptide array binding signal intensity” value (ScPex13) was 1310 and the “SPOT peptide array binding signal intensity” value (ScRvs167) was 1530. For the same binder, the “SPOT peptide array binding signal intensity” value (ScSho1) was no more than 0, the “SPOT peptide array binding signal intensity” value (ScSla1-D1-D2) was 329 and the “SPOT peptide array binding signal intensity” value (ScSla1-D3) was 145. For the same binder, the “SPOT peptide array binding signal intensity” value (SpAbp1-D1) was 3, the “SPOT peptide array binding signal intensity” value (SpBbc1) was 182 and the “SPOT peptide array binding signal intensity” value (SpBzz1-D1) was 95.
